Measurements taken from publication PMC4336329 (PLoS ONE, 2015).
In all, about 310,000 compounds went through this assay and about 14,000 (4.5%) showed an effect of 50% or more. Effects have a minus sign here. The list comes from a sample in which strong results are over-represented; it also holds similar structures and randomly drawn compounds.
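Note: peak tail current of the secondary pulse compared with the same well before compound.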

What follows are compounds tested against human ether-à-go-go-related gene (hERG) potassium channel (human, UniProt Q12809) (assay: primary screen, population patch clamp on CHO cells stably expressing hERG; higher = less effect of the substance).
Chain of human ether-à-go-go-related gene (hERG) potassium channel (Q12809 whole entry, looked up): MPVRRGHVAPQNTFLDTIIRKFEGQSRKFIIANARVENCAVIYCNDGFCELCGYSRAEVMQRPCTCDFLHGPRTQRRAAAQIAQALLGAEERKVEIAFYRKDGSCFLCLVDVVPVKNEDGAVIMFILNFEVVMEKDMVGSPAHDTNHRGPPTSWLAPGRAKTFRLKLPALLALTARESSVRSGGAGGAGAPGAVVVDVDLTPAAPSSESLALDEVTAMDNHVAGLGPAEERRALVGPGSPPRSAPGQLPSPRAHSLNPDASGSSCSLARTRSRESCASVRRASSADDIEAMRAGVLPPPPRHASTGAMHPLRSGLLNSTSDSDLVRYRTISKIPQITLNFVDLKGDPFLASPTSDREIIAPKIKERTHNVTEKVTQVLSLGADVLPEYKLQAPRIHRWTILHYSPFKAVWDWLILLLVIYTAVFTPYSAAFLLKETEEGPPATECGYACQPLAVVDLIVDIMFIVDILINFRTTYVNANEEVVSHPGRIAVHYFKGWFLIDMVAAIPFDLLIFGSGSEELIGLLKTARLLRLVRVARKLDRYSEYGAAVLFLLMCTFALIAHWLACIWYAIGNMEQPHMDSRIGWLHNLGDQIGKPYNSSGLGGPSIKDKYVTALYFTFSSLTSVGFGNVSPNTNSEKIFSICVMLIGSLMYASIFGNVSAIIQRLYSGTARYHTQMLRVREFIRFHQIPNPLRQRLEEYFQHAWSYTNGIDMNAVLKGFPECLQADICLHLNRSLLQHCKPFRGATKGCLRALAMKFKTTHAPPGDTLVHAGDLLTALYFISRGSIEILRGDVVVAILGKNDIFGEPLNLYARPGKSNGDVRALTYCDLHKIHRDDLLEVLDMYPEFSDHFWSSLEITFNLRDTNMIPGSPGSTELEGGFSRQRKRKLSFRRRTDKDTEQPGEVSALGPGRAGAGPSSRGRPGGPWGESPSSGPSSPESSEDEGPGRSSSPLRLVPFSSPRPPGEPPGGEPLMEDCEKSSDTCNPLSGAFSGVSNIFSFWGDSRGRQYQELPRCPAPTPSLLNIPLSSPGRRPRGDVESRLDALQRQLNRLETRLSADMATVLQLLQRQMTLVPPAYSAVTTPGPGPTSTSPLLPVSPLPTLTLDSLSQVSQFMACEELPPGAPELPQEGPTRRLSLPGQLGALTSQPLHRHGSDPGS
With `CCn1c(SCC(=O)Nc2ccc(OC)cc2)nc2nc3c(cc2c1=O)CCCC3` the “hERG current change (%, negative = inhibition) at 10uM” value was -62.6%. In the case of `CC1CCN(C(=O)N2c3ccccc3Sc3ccccc32)CC1`, the “hERG current change (%, negative = inhibition) at 10uM” value is reported as -5.69%. For `O=C(CSc1nc2cc(Cl)ccc2s1)NCc1ccc2c(c1)OCO2`, the “hERG current change (%, negative = inhibition) at 10uM” value was 0.137%. For `O=C(c1ccc(N2CCCC2)c([N+](=O)[O-])c1)N1CCN(c2ccccn2)CC1`, the “hERG current change (%, negative = inhibition) at 10uM” value was -21.8%. With `O=C(COc1ccc(Br)cc1)NCCCn1ccnc1` the “hERG current change (%, negative = inhibition) at 10uM” value was -20.1%. For `O=S(=O)(c1cccc(-c2nnc(SC(F)F)n2-c2ccccc2)c1)N1CCCCC1`, the “hERG current change (%, negative = inhibition) at 10uM” value was -30.3%. For `Cc1nc2c(-c3ccccc3)c(C)nn2c(C)c1CCC(=O)NCc1ccco1`, the “hERG current change (%, negative = inhibition) at 10uM” value was -29.9%. In the case of `CN1CCN(C(=O)/C(=C\c2ccc3c(c2)OCO3)NC(=O)c2cccs2)CC1`, the “hERG current change (%, negative = inhibition) at 10uM” value is reported as -76.8%. `CCOC(=O)c1cn2nc(Oc3cccc(C(F)(F)F)c3)ccc2n1` was tested, and the “hERG current change (%, negative = inhibition) at 10uM” value was -6.27%. For `Cc1cc(=O)oc2cc(OCC(=O)NCc3ccco3)ccc12`, the “hERG current change (%, negative = inhibition) at 10uM” value was -6.81%. With `COc1ccc(CN2CCn3ncc(C(=O)Nc4cccc(C)c4)c3C2=O)cc1` the “hERG current change (%, negative = inhibition) at 10uM” value was 6.5%. For `O=C(NCc1ccco1)C1CCN(c2nc3ccccc3n2Cc2ccccc2F)CC1`, the “hERG current change (%, negative = inhibition) at 10uM” value was -66.2%. With `COc1cc(-c2nnc(-c3ccncc3)o2)ccc1OCc1ccccc1` the “hERG current change (%, negative = inhibition) at 10uM” value was 4.05%. With `COc1ccc(N(CC(=O)N2CCCCC2)S(=O)(=O)c2c(C)nn(C)c2C)cc1` the “hERG current change (%, negative = inhibition) at 10uM” value was 4.36%. With `COC(=O)c1ccc(C(=O)N(CCN(C)C)c2nc3c(Cl)cccc3s2)cc1.Cl` the “hERG current change (%, negative = inhibition) at 10uM” value was -54.9%. With `COc1cc(CCC(=O)Nc2cc(Cl)ccc2N2CCN(C)CC2)cc(OC)c1OC` the “hERG current change (%, negative = inhibition) at 10uM” value was -10.2%. `COc1ccc(CCn2c(=N)c(S(=O)(=O)c3ccc(C)cc3)cc3c(=O)n4ccccc4nc32)cc1` was tested, and the “hERG current change (%, negative = inhibition) at 10uM” value was 15.1%. For `CC(NC(=O)COC(=O)CCNC(=O)c1ccco1)C12CC3CC(CC(C3)C1)C2` (stereo not drawn), the “hERG current change (%, negative = inhibition) at 10uM” value was 0.656%. `CCCCN(C)CCN1C(=O)C2C(C(=O)Nc3cccc(OC)c3)C3C=CC2(O3)C1C(=O)NC1CCCCC1C` (stereo not drawn) was tested, and the “hERG current change (%, negative = inhibition) at 10uM” value was -14.7%. `CCOC(=O)C1(Cc2cccc(Cl)c2)CCCN(C(=O)c2cnn(CC)c2)C1` (stereo not drawn) was tested, and the “hERG current change (%, negative = inhibition) at 10uM” value was -6.39%. For `COc1ccc(OC)c(C2=Nn3c(nnc3-c3ccco3)SC2)c1`, the “hERG current change (%, negative = inhibition) at 10uM” value was -12.6%. In the case of `COc1ccc(NC(=S)NCc2ccco2)c(OC)c1`, the “hERG current change (%, negative = inhibition) at 10uM” value is reported as -2.08%. For `CCn1cnc2cc(NCc3ccccc3Cl)ccc21`, the “hERG current change (%, negative = inhibition) at 10uM” value was -52.1%. With `Cc1nn2c(NCCOCCO)c3c(nc2c1-c1ccccc1)CCC3` the “hERG current change (%, negative = inhibition) at 10uM” value was -50.2%. `Cc1ccc(SCc2nc(-c3ccccc3)no2)cc1` was tested, and the “hERG current change (%, negative = inhibition) at 10uM” value was 2.3%. With `Cc1ccccc1CN1C[C@@H]2C[C@@H](c3ccc4nsnc4c3)N3CCC[C@@]23C1=O` the “hERG current change (%, negative = inhibition) at 10uM” value was -18.1%. `O=C(CCCNC(=O)/C(=C\c1ccc(F)cc1)NC(=O)c1ccccc1)OCc1ccccc1` was tested, and the “hERG current change (%, negative = inhibition) at 10uM” value was -77.1%. For `CN(C)CC(O)COc1ccc(C(C)(C)c2ccc(OCC(O)CN(C)C)cc2)cc1.Cl` (stereo not drawn), the “hERG current change (%, negative = inhibition) at 10uM” value was 12.5%. With `Cc1cc(C=C2C(=O)c3ccccc3C2=O)c(C)n1-c1ccc(C(=O)O)cc1` the “hERG current change (%, negative = inhibition) at 10uM” value was 1.68%. For `O=S(=O)(c1ccc2c(c1)CCN2)N1CCOCC1`, the “hERG current change (%, negative = inhibition) at 10uM” value was -2.2%. With `Cc1cnc(C(=O)OCC(=O)N2CCN(S(=O)(=O)c3ccc(Cl)cc3)CC2)cn1` the “hERG current change (%, negative = inhibition) at 10uM” value was 4.81%. `O=c1[nH]c(=S)n(C2CC2)c(O)c1C=NCC1CCCO1` (stereo not drawn) was tested, and the “hERG current change (%, negative = inhibition) at 10uM” value was -6.97%. `CN(C)C(=O)Oc1cccc(OCc2n(C)c3ccccc3[n+]2C)c1.[Cl-]` was tested, and the “hERG current change (%, negative = inhibition) at 10uM” value was 14.7%. In the case of `CCN(c1ccc(OC)cc1)S(=O)(=O)c1nnc(NC(=O)C2CCCCC2)s1`, the “hERG current change (%, negative = inhibition) at 10uM” value is reported as 12.2%. `O=C(COC(=O)/C=C/c1cccs1)Nc1nc(-c2ccccc2)cs1` was tested, and the “hERG current change (%, negative = inhibition) at 10uM” value was 12.1%. In the case of `CC(C)Cn1c(=O)c2c(nc3n2CCCN3Cc2ccccc2)n(C)c1=O`, the “hERG current change (%, negative = inhibition) at 10uM” value is reported as -50%. In the case of `CCN1CCN(C(c2cccs2)C(C)NC(=O)c2cccc(OC)c2)CC1` (stereo not drawn), the “hERG current change (%, negative = inhibition) at 10uM” value is reported as -4.05%. `CCSc1cc(C)nc2ncnn12` was tested, and the “hERG current change (%, negative = inhibition) at 10uM” value was -0.742%. `Cn1c(=O)c(C(=O)COC(=O)c2cc(-c3ccco3)nc3ccccc23)c(N)n(Cc2ccccc2)c1=O` was tested, and the “hERG current change (%, negative = inhibition) at 10uM” value was -12.2%. With `CC(NC(=O)Cc1ccccc1F)c1ccc(F)cc1` (stereo not drawn) the “hERG current change (%, negative = inhibition) at 10uM” value was 6.9%. `CC(C)(C)c1ccc(OCC(=O)Nc2ccncc2)cc1` was tested, and the “hERG current change (%, negative = inhibition) at 10uM” value was 8.71%. `CCOC(=O)N1CCC(N2CCCC(C(=O)c3cc(F)ccc3OC)C2)CC1` (stereo not drawn) was tested, and the “hERG current change (%, negative = inhibition) at 10uM” value was -86.7%. With `CCOC(=O)N1CCC(n2c(SCC(=O)NCCc3ccc(S(N)(=O)=O)cc3)nc3ccccc3c2=O)CC1` the “hERG current change (%, negative = inhibition) at 10uM” value was 21%. With `O=C(NCc1n[nH]c(=S)n1-c1ccc(Cl)c(Cl)c1)c1ccc(S(=O)(=O)N2CCOCC2)cc1` the “hERG current change (%, negative = inhibition) at 10uM” value was 14.5%. In the case of `Cc1ccc2c(c1)C1CN(C)CCC1N2C(=O)Nc1cccc(Cl)c1` (stereo not drawn), the “hERG current change (%, negative = inhibition) at 10uM” value is reported as -51.1%.
